Assay results from patent US20030059769, “High affinity nucleic acid ligands to lectins” (published 2003).

Target: T1, L-selectin (LS-Rg) (Homo sapiens, UniProt P14151 P14151:39-332)
T1 sequence: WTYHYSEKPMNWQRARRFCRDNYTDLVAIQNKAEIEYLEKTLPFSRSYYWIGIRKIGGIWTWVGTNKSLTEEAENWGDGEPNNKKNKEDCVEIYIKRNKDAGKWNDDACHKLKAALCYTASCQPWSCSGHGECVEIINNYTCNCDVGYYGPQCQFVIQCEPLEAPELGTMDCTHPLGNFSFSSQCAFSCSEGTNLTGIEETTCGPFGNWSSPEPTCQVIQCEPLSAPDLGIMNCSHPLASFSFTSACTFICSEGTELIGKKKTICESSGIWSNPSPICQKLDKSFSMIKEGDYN
Assay: filter; 26-nt hairpin truncate
Conditions: tags: human IgG2 Fc fusion, chain copies: dimer, label: 32P; ssDNA

Row | Sequence | binding signal
1 | CCAGTACAAGGTGCTAAACGTAATGG | 20 fold weaker than LD201
2 | GCGTTACAAGGTGCTAAACGTAACGT | 100 fold weaker than LD227
